Drawing on PubChem BioAssay AID463173 (ICCB-Longwood Screening Facility, Harvard Medical School, 2010), this text covers survival for 89 compounds.

Among all 52,000 compounds or so, about 4,300 (8.3%) were called active. The list comes from a sample in which actives are over-represented; it also holds similar structures and randomly drawn compounds. Unmarked numbers belong to inactive results. Rule as the data show it: active = survival mostly below about 52% (no sharp cut-off); inactive = mostly above about 56%.

The experiment has as its system DeltatarO mutant. Nature of the experiment: growth inhibition of S. aureus wild type versus tarO mutant, primary screen, teichoic acid synthesis inhibitors, RN4220, OD600 (AID 463173). The conditions noted are these: OD600, 18 h, hits give low values, screened at 18.75 µg/mL (by protocol).
Take `CCOc1cc(C2c3c(-c4ccccc4O)n[nH]c3C(=O)N2Cc2cccnc2)ccc1O` (centres undefined): the survival is 93%.

For `Cc1ccc(-c2nnc3ccccc3c2C(=O)Nc2ccc(F)cc2)cc1`, the survival is 100%.

On to `CCCc1nc2sc3c(c2c(=O)n1N)CCCC3`, for which the survival is 97%. As for `Cc1ccc(-c2nc(S(=O)(=O)c3ccc(C)cc3)c(SCC(=O)Nc3ccc(F)cc3)o2)cc1`, the figure is 58%. Consider `CCN(CC)CCCNC(=O)c1ccc2c(=O)n(CCc3ccccc3)c(=O)[nH]c2c1`, for which the survival was 82%. With `CCCOc1ccc(CNC(=O)C2CCN(C(=O)c3sccc3-n3cccc3)CC2)cc1`, the survival is 79%. Take `CCOC(=O)c1c(NC(=O)/C=C/c2ccccc2)sc2c1CCCC2`: the survival is 75%.

Turning to `O=C1C2CCCC1C(c1ccc3c(c1)OCO3)NC2c1ccc2c(c1)OCO2` (centres undefined), the survival was 58%. Regarding `CCC1CN(C(=O)NCc2cccc(OC)c2)c2ccccc2O1` (centres undefined), the survival was 62%.

With `CSc1cccc(-c2nnc(NC(=O)c3ccc4c(c3)OCCO4)o2)c1`, the survival is 72%. As for `CCOc1ccc(OCC)c(NC(=O)c2cnc3c(-c4ccccc4)c(C)nn3c2C)c1`, the figure is 91%; as for `CCc1nc2ccc(C(=O)NCc3ccc(N(C)C)cc3)cc2nc1CC`, 99%; as for `CCc1cccc(C)c1NC(=O)c1cc(S(=O)(=O)N2CCC3(CC2)OCCO3)ccc1F`, 116%.

`CCSc1nsc(NC(=O)Nc2cccc(OC)c2)n1`: the survival is 96%. Regarding `Cc1ccc(S(=O)(=O)N(CC(O)Cn2c3ccccc3c3ccccc32)c2cccc(C(=O)N(C)C)c2)cc1` (centres undefined), the survival is 54%. As for `Cc1ccc(C)c(NC(=O)CSc2nc(=O)n(CCN(C)C)c3c2CCC3)c1`, the figure is 79%; as for `O=C1C2C3C=CC(C3)C2C(=O)N1CCCCN1C(=O)C2C3C=CC(C3)C2C1=O` (centres undefined), 93%; as for `N#Cc1ccc(NC(=O)c2ccc3c(c2)nnn3C2CCCC2)cc1`, 126%. As for `CCc1cccc(C)c1NC(=O)CSc1nc2ccccc2nc1N1CCOCC1`, the figure is 81%; as for `Cc1onc(-c2c(F)cccc2Cl)c1C(=O)Nc1ccc(OC(C)C)cc1`, 62%; as for `O=C(Nc1nnc2n1CCS2)c1ccccc1C(F)(F)F`, 93%.

In the case of `CCc1ccccc1N(CC)C(=O)c1c(C)oc2ncnc(N3CCOCC3)c12`, the survival was 96%. As for `CC(C)(C)NC(=O)c1c(N)no[n+]1[O-]`, the figure is 92%; as for `CCN(CC)c1ccc2cc(C(=O)Nc3cccc(OC)c3)c(=O)oc2c1`, 75%. As for `COCCn1c(CNC(=O)c2cccc(C)c2)nc2cccnc21`, the figure is 95%; as for `Cc1ccc(N2CC(NC(=O)c3ccc(S(=O)(=O)N4CCCC4)cc3)CC2=O)cc1C` (centres undefined), 83%. As for `Cc1ccc(C)c(N2CCN(CCCNC(=O)c3cnn(-c4ccccc4)c3C3CCN(C(=O)OC(C)(C)C)CC3)CC2)c1`, the figure is 104%. On to `CCc1ccc(-n2c(=O)c3ccccc3n(CC(=O)NCCc3ccc(OC)c(OC)c3)c2=O)cc1`, for which the survival was 91%. `COc1ccccc1Nc1nn2c(=O)c3ccc(C(=O)N4CCC(C)CC4)cc3nc2s1`: the survival was 52% (active). Consider `COc1ccc(NC(=O)c2nnn(Cc3nc(-c4cc(OC)c(OC)c(OC)c4)oc3C)c2C)cc1`, for which the survival was 61%. Regarding `CCN(CC)c1ccc(-c2nc(-c3ccco3)no2)cc1[N+](=O)[O-]`, the survival is 47%. Consider `COc1ccc(-n2c(C)nc3c(cnn3-c3ccc(F)cc3)c2=O)cc1`, for which the survival was 73%. As for `Cc1ccn2c(Nc3ccc4c(c3)OCCO4)c(-c3ccc(Cl)s3)nc2c1`, the figure is 102%; as for `COc1ccc2oc(-c3ccc(C)c(NC(=O)COc4cc(C)cc(C)c4)c3)nc2c1`, 43% (active); as for `COc1ccc2cc(-c3nc(Cl)c4c5c(sc4n3)CC(C)CC5)c(=O)oc2c1` (centres undefined), 77% (active). `COc1ccccc1-c1c(C(F)(F)F)oc2c(CN3CCCCC3C)c(O)ccc2c1=O` (centres undefined): the survival was 62%. With `CCCCN1C(=O)C(O)(CC(=O)c2ccc(C(C)(C)C)cc2)c2ccccc21` (centres undefined), the survival was 28%. The figure for `O=C(Cc1cccs1)NC1CC(=O)N(c2ccc(F)cc2)C1` (centres undefined) is 99%. The figure for `Cc1nc2ccccn2c(=O)c1NC(=O)c1cccc(F)c1` is 71%.

As to `COc1cc(Cl)c(NS(=O)(=O)c2ccc3c(c2)CC(C)N3C(=O)C2CCC2)c(OC)c1` (centres undefined), the survival was 80%. Turning to `CCCSc1ncnc2c1c(-c1ccccc1)cn2-c1ccccc1OC`, the survival is 2% (active). The figure for `COC(=O)c1c(NC(=O)C(C)Oc2ccc(Cl)c(C)c2)sc(C)c1C` (centres undefined) is 15% (active).

`Cc1cc(NC(=O)C(C)(C)Oc2ccc(Cl)cc2)cc(-c2nc3ncccc3o2)c1O`: the survival was 82%. For `CCc1ccc(NC(=O)Cn2nnc(C(=O)Nc3ccc(F)cc3)c2N)cc1`, the survival is 99%.

For `CC(C)C1C(=O)Nc2ccc(S(=O)(=O)NCCc3ccc(Cl)cc3)cc21` (centres undefined), the survival was 77%. As for `CC(C)(C)c1ccc(-c2ncccc2O)cc1`, the figure is 53%; as for `CCOc1ccc(NS(=O)(=O)c2ccc(-c3cc(C)no3)s2)cc1`, 87%. For `COC(=O)c1ccc(NC(=O)CSc2nc(=O)[nH]c3c2CCCC3)cc1`, the survival is 75%.

Consider `Cc1cccc(C)c1Nc1c(-c2ccc(Cl)s2)nc2ncccn12`, for which the survival is 103%. As for `CCc1c(CN2CCN(c3ccc(F)cc3)CC2)csc1C`, the figure is 38% (active); as for `Cc1nnc(NC(=O)c2ccccc2)s1`, 71%. Regarding `COc1ccc(-n2cc(C(=O)NCCc3cc(OC)ccc3OC)c3ccccc3c2=O)cc1`, the survival was 55% (active). Regarding `CC1CCC(Nc2nc3c(-c4cccc(C(F)(F)F)c4)nnn3c3ccccc23)CC1` (centres undefined), the survival is -3% (active). The figure for `CC(C)(C)c1ccc(C(=O)NC2CCSC2=O)cc1` (centres undefined) is 92%; for `CCOc1ccc(-c2nonc2NC(=O)c2oc3ccc(C)cc3c2C)cc1OCC` it is 43%. As for `Cc1cc(NS(=O)(=O)c2ccc(NC(=O)COc3ccccc3Br)cc2)no1`, the figure is 67%. On to `O=C(NC1CCCC1)c1ccc2c(=O)n(Cc3ccccc3)c(SCc3ccccc3)nc2c1`, for which the survival is 92%. In the case of `CCCCSc1ncc(C(=O)OCC)c(N)n1`, the survival is 78% (active). The figure for `O=C(CCC1N=C2c3ccccc3N=C(SCc3ccc(Cl)cc3)N2C1=O)NCc1cccs1` (centres undefined) is 47% (active); for `COc1cc2c(cc1OC)C(COc1ccc(C(C)C)cc1)N(C(=O)COc1ccccc1)CC2` (centres undefined) it is 101%.

With `COc1ccc(C2C(C#N)=C(N)Oc3cc4c(cc32)OCO4)cc1` (centres undefined), the survival was 79%. As for `Cc1ccc(C(=O)CSc2nc(-c3ccccc3)nc3c2CCCC3)c(C)c1`, the figure is 47%. As for `O=C(/C=C/c1ccc(F)cc1)Nc1nc2n(n1)C(c1ccc(Cl)cc1)C=C(c1ccccc1)N2` (centres undefined), the figure is 33% (active); as for `CCCCNC(=O)c1ccc2c(c1)ncn2-c1cc(OC)ccc1OC`, 112%; as for `COc1cccc2cc(-c3cn4c(n3)sc3cc(F)ccc34)c(=O)oc12`, 60%. For the compound `CCOCN(C(=O)Cn1c(C)nc2ccccc21)c1c(C)cccc1CC`, the survival is 125%. Regarding `Cc1cc(C)n2nc(-c3ccccc3)cc2n1`, the survival was 97%.

Turning to `Cc1ccc(-n2c(=O)c3c(cnn3C)n(CC(=O)Nc3cccc(C)c3)c2=O)cc1`, the survival is 64%. As for `Cc1ccc(-c2nn3c(=O)cc(CN4CCN(C(=O)c5ccc(C(C)(C)C)cc5)CC4)nc3s2)cc1`, the figure is 67%. The figure for `CCn1c(SCC(=O)c2ccc(Br)cc2)nnc1-c1ccncc1` is 99%; for `COc1ccc(CNC(=O)CCC(=O)N2CC3CCCN3c3ccccc32)cc1` (centres undefined) it is 71%.

Turning to `CCOc1cc2sc(N3CCC(C(=O)Nc4ccccc4Cl)CC3)nc2cc1Br`, the survival was 77%. Consider `COc1cc2nc(SCc3ccc(C)cc3)n3nc(CCn4nc(C)cc4C)nc3c2cc1OC`, for which the survival was 58%. As for `CC(=O)Nc1sc2c(c1C(N)=O)CCCC2`, the figure is 80%. The figure for `COc1ccc(-n2c(=O)c3ccccc3n(CC(=O)NCCc3ccccc3)c2=O)c(OC)c1` is 74%; for `CCOc1cc(CNc2ccc(O)cc2)cc(Br)c1OCc1ccccc1` it is 3% (active); for `C=CCc1ccccc1OCCSc1nc(-c2ccc(C(C)(C)C)cc2)nc2cc(=O)[nH]n12` it is 32% (active).

On to `CC(C)CCOc1ccc(Cn2c(=O)sc3ccccc32)cc1`, for which the survival is 0% (active). The figure for `O=C(Cc1cccc([N+](=O)[O-])c1)NCc1nc2cccnc2n1Cc1ccc(F)cc1` is 118%; for `COc1ccccc1NC(=O)Cn1c(=O)n(Cc2ccccc2)c(=O)c2sc3ccccc3c21` it is 68% (active).

`CCCCN(CCCC)CCNC(=O)CN1C(=O)CSc2ccc(S(=O)(=O)N3CCOCC3)cc21`: the survival was 92%.

As to `COc1ccc(-c2nn(-c3ccc(C)cc3)c3c2cnc2ccc(C)cc23)cc1OC`, the survival was 76%. As for `CNC(=O)c1c(NC(=O)c2ccc(S(=O)(=O)N3CCC(C)CC3)cc2)sc2c1CCC2`, the figure is 131%.

Regarding `COc1ccccc1NC(=O)CSc1ccc(-c2sc(C)nc2C)nn1`, the survival was 92%. As to `O=S1(=O)N=C(Nc2cccc(C(F)(F)F)c2)c2ccccc21`, the survival was 53%. On to `CCc1ccc(CNC(=O)c2cc(-c3ccc(Br)s3)nc3ccccc23)cc1`, for which the survival was 60% (active). The figure for `Cc1ccc2oc(C(=O)N(Cc3ccc(N(C)C)cc3)CC3CCCO3)c(C)c2c1` (centres undefined) is 93%.

For the compound `CCS(=O)(=O)Nc1ccc2[nH]c(=O)[nH]c2c1`, the survival is 88%.

With `CCOC(=O)c1[nH]c2c(c1Cc1ccccc1)C(=O)CC(c1ccc(Cl)cc1)C2` (centres undefined), the survival was 92%.
